Sampled rows, rich in hits. Any-hit rate of the full collection: about 3.2%.
Tau fibril FP: inhibitors of human tau fibril formation | P10636 | K18 P301L tau heparin fibrillization, Alexa594 FP, 6 h | Potency, µM (top dose mostly 57.7 µM), for inactives: top-dose activity, negative = inhibition, hits mostly inhibitors | 0.39% of 280,000 active; further: nearly all actives have a fitted effect of over 55% in size
Target sequence (P10636 561-689 P618L limits assumed): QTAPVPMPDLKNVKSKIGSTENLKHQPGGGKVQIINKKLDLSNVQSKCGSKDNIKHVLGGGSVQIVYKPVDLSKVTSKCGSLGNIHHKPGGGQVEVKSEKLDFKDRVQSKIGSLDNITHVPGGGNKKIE
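Human tau K18 […] P301L fragment, 15 uM unlabeled plus 0.24 uM Alexa 594-labeled tau (final), with compound and 20 uM heparin in 100 mM sodium acetate pH 7; 6 hr at 37 C, then Alexa 594 FP read.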
Tau fluor counter: counter-screen for tau fibril formation inhibitors. 0.93% of 280,000 active. tau K18 P301L Alexa594 fluorescence, heparin fibrillization. Potency, µM (series often up to 57.7 µM), for inactives: at the highest dose activity change, negative = decrease. AID 1463; further: nearly all actives have a fitted effect of over 55% in size
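Human K18 P301L tau (15 uM unlabeled plus 0.24 uM Alexa 594-labeled, final) in 100 mM sodium acetate pH 7 was mixed with compound and 20 uM heparin and incubated 6 hr at 37 C.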
GoLoco inh red: blocks human Gai1 binding to RGS12 GoLoco peptide, red readout; Gai1:RGS12 GoLoco peptide FP, rhodamine, 10 min; Potency, µM (top dose mostly 61.6 µM), for the others: at the top dose activity, negative = inhibition, usual class: inhibitors; 0.44% of 230,000 active; AID 880; active means well fitted inhibition curve with a large enough effect, not every such curve was filed as active; inactive means no such curve, though single readings can be large or run the other way; further: nearly all actives have a fitted effect of over 30% in size
Target sequence (P63096 whole entry, looked up): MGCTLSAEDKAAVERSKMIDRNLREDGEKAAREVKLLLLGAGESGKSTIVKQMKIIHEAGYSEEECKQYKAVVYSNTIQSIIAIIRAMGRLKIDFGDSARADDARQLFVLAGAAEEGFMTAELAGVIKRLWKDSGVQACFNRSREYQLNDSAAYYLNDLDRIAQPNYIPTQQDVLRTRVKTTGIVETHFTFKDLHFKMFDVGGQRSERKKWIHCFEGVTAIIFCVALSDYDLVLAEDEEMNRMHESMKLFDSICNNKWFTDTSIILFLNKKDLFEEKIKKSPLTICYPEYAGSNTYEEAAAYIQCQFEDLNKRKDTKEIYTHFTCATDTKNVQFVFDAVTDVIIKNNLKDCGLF
TRb SRC2 PPI: TRbeta-SRC2 interaction inhibition | TRbeta-SRC2 peptide binding, fluorescence polarization; receptor liganded with 1 µM T3 | 0.065% of 280,000 active | Potency, µM (series often up to 106 µM), for inactives: at the top dose activity change, negative = inhibition, usual class: inhibitors | P10828;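 further: plate controls were bound peptide for no effect and peptide without receptor for full effect; nearly all actives have a fitted effect of over 50% in size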
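Polarization signal, normalized between peptide-alone and full complex controls, measured compound effects on T3-liganded human TRb LBD (0.6 uM) binding 20 nM Texas Red SRC2 peptide after 5 hr.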
TR SRC2 fluor cs: counter-screen for TRb-SRC2 inhibitors: fluorescence interference; TRb/SRC2 Texas Red total fluorescence interference; Potency, µM (top dose mostly 106 µM), for inactives: top-dose fluorescence change, negative = quenching; 0.29% of 280,000 active; active means well fitted curve in either direction with a large enough effect; inconclusive means small, poorly fitted or top-dose-only effect
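Flags fluorescent or light-absorbing compounds by total fluorescence, S + 2P, at 555 nm excitation and 632 nm emission. Mixture: 20 nM Texas Red SRC2 peptide, 0.6 uM human TRb LBD, 1 uM T3, 5% DMSO; compound exposure 5 h at ambient temperature.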
Tau fibril ThT: inhibitors of human tau fibril formation, thioflavin T binding; P10636; recombinant tau K18 P301L, heparin-induced fibrillization, ThT fluorescence; Potency, µM (doses to about 57.4 µM), without a hit: at the highest dose activity, negative = inhibition, usual class: inhibitors; 2.1% of 270,000 active; AID 1460; further: nearly all actives have a fitted effect of over 55% in size
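Fibril formation assay: tau K18 P301L at 15 uM with trace Alexa 594 label, heparin inducer 20 uM, pH 7 sodium acetate buffer, 37 C for 6 hr; endpoint ThT signal.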
* = called active by the depositor; ? = inconclusive; / = not tested or not shown; ! = a repeat was not active; [ ] = remark or other dose. Unless noted, the call rests on the fitted dose curve; in most records, active means well fitted curve in the direction sought with a large enough effect; inconclusive means small, poorly fitted or top-dose-only effect, or another doubt; inactive means no such curve, though single readings can be large; an effect the other way counts as inactive or inconclusive. Unless noted, on the % scale 0 is the no-effect control and ±100 the full control effect; potency means the concentration at half of the fitted maximal effect.

SMILES	Tau fibril FP	Tau fluor counter	GoLoco inh red	TRb SRC2 PPI	TR SRC2 fluor cs	Tau fibril ThT
C/C(=N\NC(=O)c1cc(-c2cccnc2)nc2ccccc12)c1ccccc1O	4%	1%	43%	-19%[53 µM]	3.2µM*[quencher]	3%
COc1ccc(C2NC3=C(CCC3)C3(C#N)C4(N=C(N)C23C#N)OCCO4)cc1 (configuration not stated)	-12%	-9%	48%	8%	-4%	?
COc1ccccc1Nc1nc(-c2cccc([N+](=O)[O-])c2)cs1	1%	14µM*[quencher]	3%	-5%	-6%	?
Cc1cc(N(CCO)Cc2ccccc2)n2nc(-c3ccc(C(C)(C)C)cc3)nc2n1	3%	-7%	/	-3%	-1%	-15%
CC(=O)O[C@H]1C[C@H]2CC[C@@H]3[C@@H](CC[C@]4(C)[C@H](OC(C)=O)[C@H]([N+]5(C)CCCCC5)C[C@@H]34)[C@]2(C)C[C@H]1[N+]1(C)CCCCC1	/	/	6%[21.6 µM]	1%[53 µM]	-5%[53 µM]	/
COCCNC(=O)c1cc(-c2cccs2)on1	0%	-4%	4%	-3%	-2%	-15%
COc1cc(C2c3sc(=O)[nH]c3SC3C(=O)N(c4ccc(Br)cc4)C(=O)C32)ccc1O (configuration not stated)	3%	?	-4%	-2%	-3%	?
CC(=O)C1=C(C)NC2=C(C(=O)c3ccccc32)C1c1ccccc1 (configuration not stated)	15%	?	37%	-8%	-3%	18µM*
O=S(=O)(Cc1ccccc1)c1nnnn1C1CCCCC1	-1%	-1%	2%	7%	-2%	1%
COc1ccc(-c2nc(S(=O)(=O)c3ccc(C)cc3)c(NCc3ccccc3)o2)cc1	-2%	-9%	/	6%	-2%	?
CC(C)=CCC/C(C)=C/C=N/NC(=O)c1ccc([N+](=O)[O-])cc1	5%	-16%	-3%	1%	?	?
O=S(=O)(Nn1c(O)c(C=C2N=c3ccccc3=N2)sc1=S)c1ccccc1	0%	?	15%	10%	-4%	11µM*
Cc1cccc(C(=O)NCc2nnc(SCC(=O)Nc3ccccc3F)n2-c2ccccc2)c1	-5%	-13%	/	-1%	-1%	3%
COc1cc(OC)c(NC(=O)NCc2cccn2Cc2ccccc2)cc1Cl	-11%	14µM*[quencher]	/	-9%	-3%	-17%
Cc1ccc(/C=N/n2c(=O)c(C(C)(C)C)nn3cnnc23)cc1	?	-2%	11%	?	0.079µM*[quencher]	3%
CC1CCc2c(cc(-c3ccccc3)n2-c2ccc(C(=O)NC(C)C)cc2)C1 (configuration not stated)	11µM*	?	/	-5%	2%	?
COc1ccc(C2=NN(S(C)(=O)=O)C(c3cn(-c4ccccc4)nc3-c3cccs3)C2)cc1 (configuration not stated)	20µM*	?	/	4%	-2%	8%
O=C(CSc1nc2ccc(Cl)cc2[nH]1)Nc1ccc2c(c1)CCC2	13µM*	?	/	0%	-2%	?
CC1=C/C(=C\c2ccc3c(c2)OCO3)C(=O)S1	-13%	-15%	-2%	-8%	-1%	6.3µM*
COc1ccc(NC(=O)CSc2nc3c(c(-c4cccs4)c2C#N)CN(C)CC3)cc1OC	?	25µM*[quencher]	4%	-1%	-3%	25µM*
O=C(Nc1ccc(F)cc1)Nc1csc2ccccc12	2%	8.9µM*[quencher]	-3%	-8%	-4%	/
O=C(CCNS(=O)(=O)c1ccc2c(c1)CCN2C(=O)C1CC1)N1CCN(c2ccc(F)cc2)CC1	13%	-4%	/	-10%	?	-17%
Cc1cc(N/N=C/c2ccc(N(C)C)cc2)nc(NCc2ccccc2)n1	4%	7.9µM*[quencher]	14%	2%	-5%	4µM*
CC(C)=CCc1c2c(c3occ(-c4ccc(O)cc4)c(=O)c3c1O)C=CC(C)(C)O2	22µM*	3.2µM*[quencher]	2%	8%	0%	?
Cc1ccc(N=Nc2ccc(N)cc2C)c(S(N)(=O)=O)c1	15%	?	3%[14.2 µM]	-7%	-4%	14µM*
SMILES	Tau fibril FP	Tau fluor counter	GoLoco inh red	TRb SRC2 PPI	TR SRC2 fluor cs	Tau fibril ThT
Cc1cc(=O)[nH]c2cc3oc4ccccc4c3cc12	/	/	3%[14.2 µM]	/	/	/
O=C(CSc1cccc2cccnc12)N/N=C/c1ccc(O)cc1	0%	-7%	-2%	-4%	-1%	?
CN(C)c1ccc(-c2nc(-c3cccs3)c(-c3cccs3)[nH]2)cc1	-1%	10µM*[quencher]	/	-3%	-3%	?
COC/C=C/C1=CC2=CC(=O)C(C)(OC(=O)c3ccco3)C(=O)C2=CO1 (configuration not stated)	?	?	27%	-8%	3%	25µM*
CCOC(=O)C1=C(C)N(c2ccc(OCC)cc2)C(=O)/C1=C\c1ccco1	?	-22%	14%	0%	-1%	14µM*
NC(=O)OC[C@H](O)COc1ccc(Cl)cc1	/	/	7%[21.6 µM]	-8%[53 µM]	-2%[53 µM]	/
Oc1ccc(/C=N\Nc2cc(N3CCOCC3)nc(N3CCOCC3)n2)c(O)c1	3%	?	-3%	-6%	-3%	?
CCOc1cc(/C=C2\CCC/C(=C\c3cc(Cl)c(O)c(OCC)c3)C2=O)cc(Cl)c1O	?	?	51%	-8%	-2%	8.9µM*
O=C1Nc2ccccc2/C1=C/c1cccnc1	1%	-10%	14%	6%	0%	?
CN1/C(=C\C(=O)Nc2cccc(Cl)c2)C(C)(C)c2ccccc21	8%	14µM*[quencher]	36%	-5%	0%	?
c1cc2c(cc1-c1csc(NNC3=NCCCCC3)n1)OCCO2	28µM*	?	-1%	-1%	0%	25µM*
O=C(Cn1c(=O)nc(-c2ccccc2)c2cc(Cl)ccc21)NCCCc1ccccc1	0%	-19%	/	-1%	-15%	?
CN(C)CCCN1CCC2(CCC(C(C)(C)C)CC2)CC1	/	/	5%[14.2 µM]	/	/	/
CNc1ccc(/C=C/C(=O)c2ccc3c(c2)OCCO3)cc1[N+](=O)[O-]	2%	?	7%	-5%	-10%	2.5µM*
Cc1cccc(/C=C2\CCC(=C3SCCCS3)C2=O)c1	-5%	-22%	-8%	-10%	-4%	1.4µM*
CCN(CC)CCNC(=O)Cn1nc(C)c2c(C)n(-c3ccccc3)nc2c1=O	1%	0%	/	-10%	-1%	6%
NC(=O)CCn1c2ccccc2c2ccccc21	5%	5%	1%	-4%	-3%	0%
C[N+]1(CCOc2ccc([N+](=O)[O-])cc2)CCOCC1	-2%	4%	18µM*	-9%	-4%	11%
CCc1cc(C(=O)O)c(NC(=O)/C=C/c2ccc(OC)c(OC)c2)s1	0%	-15%	9%	4%	-20%	?
COC(=O)c1c(-c2cccs2)csc1NC(=O)c1cccnc1	2%	-16%	7%	-17%	1%	-18%

Bioassay records deposited in PubChem by National Center for Advancing Translational Sciences (NCATS).
